The supplement of paper PMC10600219
“And” between values parts separate entries of the source, which are not always exact repeats. Equal entries are not always repeated. Structures can show the parent of a compound that is named as a salt. Whole data set: some 2,800 compounds, median “cell viability relative to vehicle” near 1.1, cut for the lowest 2% near 0.19. For the sample, the lowest values were picked, then their nearest neighbours and some compounds at random.

System: NCI-H2228 parental
Assay: cell viability relative to vehicle (fraction of vehicle); NCI-H2228 is an ALK-positive lung cancer line and DTP means drug-tolerant persister; higher = less growth inhibition
Details: 100 nM; treatment time 6 days
In short: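 Each value is viability relative to vehicle-treated cells, measured as ATP with the CellTiter-Glo 3D Cell Viability Assay. Parental NCI-H2228 cells and drug-tolerant persisters (1000 nM targeted drug, 13 days) in 384-well plates received the 3114-agent TargetMol anti-cancer compound library at 100 nM, or DMSO, and were read 6 days later.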

SMILES | cell viability
Cn1cc(C[C@@H](N)C(=O)O)c2ccccc21 [Indoximod] | 1.11
Cn1cc(CNCC2CCN(c3ncc(C(=O)NO)cn3)CC2)c2ccccc21 [Quisinostat] | 0.159
CN1CCc2c(c3ccccc3n2Cc2ccc(C(=O)NO)cc2)C1 [Tubastatin A HCl] | 1.02
CCCN1CCN(c2ccc(C(=O)NC3(C(=O)NCC#N)CCCCC3)cc2)CC1 [Balicatib] | 1.07
CC(C)=CCC[C@](C)(O)[C@H]1CC[C@]2(C)[C@@H]1[C@H](O)C[C@@H]1[C@@]3(C)CC[C@H](O)C(C)(C)[C@@H]3[C@@H](O[C@@H]3O[C@H](CO)[C@@H](O)[C@H](O)[C@H]3O[C@@H]3O[C@@H](C)[C@H](O)[C@@H](O)[C@H]3O)C[C@]12C [Ginsenoside Rg2] | 1.15
CCCCCCCCOC(=O)c1cc(O)c(O)c(O)c1 [Octyl gallate] | 1.03
CC[C@@](C)(Nc1ccnc(-c2c[nH]c3ncccc23)n1)C(=O)NCC(F)(F)F [Decernotinib] | 1.12
COc1cc2ncnc(Nc3cccc(Cl)c3)c2cc1OC | 0.877
O=C(Nc1cccc(Cl)c1)Nc1ncc(CCNc2ncnc3ccsc23)s1 [SNS-314 Mesylate] | 0.126
COc1cc(/C=C/C(=O)OC[C@H]2O[C@H](O[C@]3(CO)O[C@H](CO)[C@@H](O)[C@@H]3OC(=O)/C=C/c3cc(OC)c(O)c(OC)c3)[C@H](O)[C@@H](O)[C@@H]2O)cc(OC)c1O [3,6'-Disinapoyl sucrose] | 0.963
Fc1ccc(-n2cc(CCCCN3CCC4(CC3)OCc3ccccc34)c3ccccc32)cc1 [Siramesine hydrochloride] | 1.13
COc1cccc(-c2cc(F)ccc2[C@H]2Cc3nc(N)nc(C)c3C(=O)N2)n1 | 0.171
COc1ccc(-c2cc3c(C)nc(N)nc3n([C@H]3CC[C@H](OCCO)CC3)c2=O)cn1 | 0.485
Oc1ccc(-c2cc(=S)ss2)cc1 [Desmethylanethol trithione] | 1.03
Cc1cc(C#N)c(N)s1 [2-Amino-5-methyl-3-thiophenecarbonitrile] | 0.811
COCCNc1cc(NC(=O)N2CCCc3cc(CN4CCN(C)CC4=O)c(C=O)nc32)ncc1C#N [Roblitinib] | 1.13
COc1ccc2[nH]c(C(=O)c3ccccc3)cc2c1 | 0.197
O=C(CCCCCCNC(=O)c1cnc(N(c2ccccc2)c2ccccc2Cl)nc1)NO [Citarinostat] | 1.03
CC(C)c1cc(-c2n[nH]c(=O)n2-c2ccc3c(ccn3C)c2)c(O)cc1O [Ganetespib] | 0.118
CC[C@@]1(O)C(=O)OCc2c1cc1n(c2=O)Cc2cc3cc(O)ccc3nc2-1 [Hydroxy Camptothecine] | 0.0691
CCc1c2c(nc3ccc(O)cc13)-c1cc3c(c(=O)n1C2)COC(=O)[C@]3(O)CC | 0.0693

SMILES | cell viability
CCc1c2c(nc3ccc(OC(=O)N4CCC(N5CCCCC5)CC4)cc13)-c1cc3c(c(=O)n1C2)COC(=O)[C@]3(O)CC [Irinotecan hydrochloride trihydrate] | 1.11
CC[C@@]1(O)C(=O)OCc2c1cc1n(c2=O)Cc2cc3c(CN(C)C)c(O)ccc3nc2-1 [Topotecan hydrochloride] | 0.0837
CC[C@@]1(O)C(=O)OCc2c1cc1n(c2=O)Cc2cc3cc(O)ccc3nc2-1 [10-Hydroxycamptothecin] | 0.0838
CCc1c2c(nc3ccc(OC(=O)N4CCC(N5CCCCC5)CC4)cc13)-c1cc3c(c(=O)n1C2)COC(=O)[C@]3(O)CC [Irinotecan] | 0.939
CC(C)C(C(=O)O)N1C(=O)C(=Cc2ccc(Br)cc2)SC1=S (stereo unspecified) | 1.04
COc1ccc(-c2oc3cc(O)cc(O)c3c(=O)c2O)cc1 [kaempferide] | 1.13
OC[C@H]1O[C@@H](Oc2cc(O)cc(/C=C/c3ccc(O[C@@H]4O[C@H](CO)[C@@H](O)[C@H](O)[C@H]4O)cc3O)c2)[C@H](O)[C@@H](O)[C@@H]1O [Mulberroside A] | 1.07
N[C@@H](CO)C(=O)O [serine] | 1.06
COc1ccc(C(=C2C(=O)Nc3ccccc32)c2ccc(OC)cc2)cc1 | 1.05
CN(C)C(=S)NN=C(c1ccccn1)c1ccccn1 | 0.212
S=C(N/N=C1/CCCc2cccnc21)N1CCN(c2ccccn2)CC1 | 1.09
C/C(=N\NC(=S)N1CCC1)c1ccccn1 | 0.136
COc1cc(OC)cc(C(=O)Nc2ccc(Cl)c(-c3nc4ccc(N(C)C)cc4[nH]3)c2)c1 [HhAntag] | 1.03
NC(=O)c1ccc(OCCCN2CC3CCCC3C2)cc1 (stereo unspecified) | 1.17
COc1c(Nc2ncc(Cl)c(N[C@H]3[C@@H](C(N)=O)[C@@H]4C=C[C@H]3C4)n2)ccc2c1CC[C@@H](N1CCOCC1)CC2 | 0.799
Cc1[nH]c2ccccc2c1CCNC(=O)c1cccs1 | 1.06
CN(C)Cc1ccc(S(=O)(=O)n2ccc(/C=C/C(=O)NO)c2)cc1 [Resminostat hydrochloride] | 1.02
Cc1[nH]c2ccccc2c1CCNCc1ccc(/C=C/C(=O)NO)cc1 [Panobinostat] | 0.094
CC(C)c1cc2c(c(O)c1O)[C@@]13CCCC(C)(C)[C@@H]1C[C@@H]2OC3=O [Carnosol] | 1.04
O=C1C=C2C=C[C@@H](O)[C@H](O)[C@H]2O1 [griffonilide] | 1.11
N#CN=C(NCCCCCCOc1ccc(Cl)cc1)Nc1ccncc1 | 0.0557

SMILES | cell viability
N=C(NCCCCCCNC(=N)NC(=N)Nc1ccc(Cl)cc1)NC(=N)Nc1ccc(Cl)cc1 [Chlorhexidine] | 1.08
N=C(NCCCCCCNC(=N)NC(=N)Nc1ccc(Cl)cc1)NC(=N)Nc1ccc(Cl)cc1 [Chlorhexidine hydrochloride] | 0.965
CN1CCN(C(=O)C2C(C(=O)O)[C@H]3CC[C@@H]2O3)CC1 (stereo partly specified) | 0.955
O=C1CSc2ccccc2N1Cc1cccc(C(F)(F)F)c1 | 1.04
OC[C@@H](O)[C@@H](O)[C@@H](O)[C@@H](O)CO [Allitol] | 1.13
Cn1cc(-c2nc(N[C@@H]3CCCC[C@@H]3N)c(F)c3c2C(=O)NC3)cn1 [TAK-659 hydrochloride] | 1.01
Nc1nc(Cl)nc2c1ncn2[C@H]1C[C@H](O)[C@@H](CO)O1 [Cladribine] | 0.201
Nc1nc(Cl)nc2c1ncn2[C@@H]1O[C@H](CO)[C@@H](O)[C@@H]1F [Clofarabine] | 0.151
Nc1nc(F)nc2c1ncn2[C@@H]1O[C@H](CO)[C@@H](O)[C@@H]1O [Fludarabine] | 1.12
NS(=O)(=O)Oc1ccc2c3c(c(=O)oc2c1)CCCCC3 [Irosustat] | 1.04
O=C(O)c1ccc(S(=O)(=O)NC2CCCCC2)cc1 | 0.986 and 1.12
CC(C)c1cc(C(=O)N2Cc3ccc(CN4CCN(C)CC4)cc3C2)c(O)cc1O [Onalespib] | 0.29
C[C@@H](Oc1cc(-n2cnc3ccc(CN4CCN(C)CC4)cc32)sc1C(N)=O)c1ccccc1C(F)(F)F | 0.156
COc1ccc(CC(C)(C)NC[C@H](O)c2cc(O)cc3c2OCC(=O)N3)cc1 [Olodaterol] | 0.923
Cc1ccc(/C=C2\CNC/C(=C\c3ccc(C)cc3)C2=O)cc1 | 1.06
c1ccc(CNc2ccccc2)cc1 [N-Phenylbenzylamine] | 1.16
Cc1cc(O)c(-c2ccc(C(C)CN)cc2)c2c1[nH]c(=O)c1sccc12 (stereo unspecified) | 0.116
COC(=O)c1ccc(O)c(OC)c1 [Methyl Vanillate] | 1.18
CCC(=O)N1CCN(c2ccc(-n3c(=O)ccc4cnc5ccc(-c6cnc7ccccc7c6)cc5c43)cc2C(F)(F)F)CC1 [Torin 1] | 0.306
COc1ccc(-c2ccc3ncc4c(c3c2)n(-c2ccc(N3CCNCC3)c(C(F)(F)F)c2)c(=O)n4C)cn1 | 0.172
Cn1c(=O)n(-c2ccc(C(C)(C)C#N)cc2)c2c3cc(-c4cnc5ccccc5c4)ccc3ncc21 [Dactolisib] | 0.258

SMILES | cell viability
NC(=O)c1ccc2nc(-c3ccc(Oc4ccc(Cl)cc4)cc3)[nH]c2c1 | 0.996
Nc1ccc(Cl)cc1C(=O)O [2-Amino-5-chlorobenzoic acid] | 1.16
Cc1cc(Nc2cc(N3CCN(C)CC3)nc(Sc3ccc(NC(=O)C4CC4)cc3)n2)n[nH]1 [Tozasertib] | 0.158
Cc1cc(Nc2cc(N3CCN(C)CC3)nc(/C=C/c3ccccc3)n2)n[nH]1 | 0.803
Cc1nc(Nc2ncc(C(=O)Nc3c(C)cccc3Cl)s2)cc(N2CCN(CCO)CC2)n1 [Dasatinib monohydrate] | 0.77
Cc1nc(Nc2ncc(C(=O)Nc3c(C)cccc3Cl)s2)cc(N2CCN(CCO)CC2)n1 [Dasatinib] | 0.872
O=C(O)c1ccc(CN2C[C@@H]3C[C@H]2CN3Cc2ccc(Oc3ccc(-c4ncco4)cc3)cc2)cc1 [Acebilustat] | 1.05
CN1C(=O)C(C)(C)Oc2c(-c3cn(C)c(=O)c4[nH]ccc34)cc(S(C)(=O)=O)cc21 | 0.935
C(=N\NC1=NCCN1)/c1c2ccccc2c(/C=N/NC2=NCCN2)c2ccccc12 [Bisantrene] | 1.01
CC(C)=CCc1cc(-c2coc3cc(O)ccc3c2=O)ccc1O [Neobavaisoflavone] | 1.17
CC(=O)NCCC(=O)O | 0.856
COc1cc(/C=C2/SC(=S)NC2=O)ccc1OCC(=O)O | 1.1
CC[C@@H]1C(=O)N(C)c2cnc(Nc3ccc(C(=O)NC4CCN(C)CC4)cc3OC)nc2N1C1CCCC1 | 0.167
CCOc1cc(N2CCC(O)CC2)ccc1Nc1ncc2c(n1)N(C1CCCC1)CCC(=O)N2C | 1.15
COc1cc(C(=O)N2CCC(N3CCN(C)CC3)CC2)ccc1Nc1ncc2c(n1)N(C)c1ccccc1C(=O)N2C | 1.11
CC[C@@H]1C(=O)N(C)c2cnc(Nc3ccc(C(=O)N[C@H]4CC[C@H](N5CCN(CC6CC6)CC5)CC4)cc3OC)nc2N1C(C)C [Volasertib] | 0.192
COc1cc(C(=O)NC2CCN(C)CC2)ccc1Nc1ncc2c(n1)N(C1CCCC1)CC(F)(F)C(=O)N2C | 0.171
CCOc1cc(C(=O)N2CCC(N3CCN(C)CC3)CC2)ccc1Nc1ncc2c(n1)N(C1CCCC1)c1ccccc1C(=O)N2C | 1.23
